# Among all 48,000 compounds or so, about 13,000 (27%) showed an effect of 50% or more. The list shows a part of the results.
# System: Wolbachia pipientis
# Test: Anti-Wolbachia Cell-Based Screen
# Format: functional
# Set-up: scale not given: in the data most compounds retested in dose-response had high values
# Conditions: 5 µM
row,SMILES,Percent Effect [%]
1,CN1C[C@H](O)C[C@H]1c1nc(-c2ccc3c(c2)OCO3)no1,-5.095
2,CNC(=O)N1CCC(NC(=O)c2cnn(C)c2)CC1,87.43
3,CNc1cncc(C2CCCN2C(=O)c2ccc3c(c2)OCCO3)n1 (stereo not drawn),121
4,O=C1NCCN1C1CCN(Cc2ccccn2)CC1,-4.193
5,Cc1cc(CNCC2(O)CCOCC2)ccc1F,-13.16
6,COCCN(C)C[C@@H]1CN(C(=O)c2c(C)cccc2OC)C[C@@H]1CO,2.605
7,Cc1ccc(S(=O)(=O)Nc2ccc(N3CCOCC3)cn2)cc1,3.4
8,CNC(=O)CCOC(=O)c1cccc(-n2ccc(C(F)(F)F)n2)c1,-14.03
9,O=C(NCCc1ccc(Cl)cc1)c1coc(CN2CCOCC2)c1,-3.788
10,O=C(Nc1c(F)cccc1Oc1ccccc1)C1CCS(=O)(=O)C1 (stereo not drawn),2.058
11,Cc1c(NC(=O)N(C)CCCc2cnn(C)c2)cnn1C,-9.365
12,O=C(c1cn(-c2ccc(F)cc2)nn1)N1CCCC(n2cccn2)C1 (stereo not drawn),123
13,COc1c(CNCc2cnn(C)c2)c(C(C)C)nn1C,-6.64
14,CCCn1nc(C)c(CN(CCN(C)C)Cc2ccccn2)c1C,95.65
15,CC(C)c1noc(CCC(=O)NCC2CCS(=O)(=O)C2)n1 (stereo not drawn),6.847
16,c1cnnc(N2CCCC(NCc3ccc(-n4cccn4)cc3)C2)c1 (stereo not drawn),-2.089
17,Cc1cccc(Nc2cc(C3CCCN(CC(N)=O)C3)ccn2)n1.O=CO.O=CO (stereo not drawn),109.2
18,OCC1(CNC2CCc3cc4c(cc32)OCCO4)CC1 (stereo not drawn),-8.17
19,CS(=O)(=O)N1CCC2(CC1)CC(NCC1CC1)c1ccccc12.O=C(O)C(F)(F)F (stereo not drawn),107.6
20,COc1ccc(-n2nc(C(C)C)nc2Cn2cncn2)cc1,2.008
21,CSC1(CNC(=O)c2ccn(-c3ccccc3F)n2)CCOCC1,-3.806
22,NC(=O)C1CN(C(=O)Nc2ccccc2-c2cccs2)CCO1 (stereo not drawn),-5.73
23,COC(=O)C(O)C1CCN(CCc2ccccn2)CC1 (stereo not drawn),-11.11

row,SMILES,Percent Effect [%]
1,CC(C)N1CCCC2(CCN(C(=O)CCCn3cccn3)C2)C1=O (stereo not drawn),-14.27
2,CCOC(=O)N1[C@@H](c2ccco2)[C@@H](C(=O)O)C[C@]12CCCCNC2=O,122.2
3,Cc1cc2cc(C(=O)N[C@@H]3CC[C@@H](N4CCNC(=O)C4)[C@@H]3O)ccc2o1,121.8
4,c1cc(-c2cnc(NC3CC3)nc2[C@@H]2CCCO2)ccn1,175.9
5,COc1ccc(OCc2nccc(-c3cc(C(=O)O)ccn3)n2)cc1,-32.77
6,O=C(c1ccoc1)N1CCn2nc(CN3CCSCC3)cc2C1,-1.758
7,OC1(c2cn(CC3CCN(C4CCSC4)CC3)nn2)CCCC1 (stereo not drawn),-24.22
8,Cc1cc(N(C)C)nc(N2CCN(Cc3nccn3C)CC2)n1,-14.83
9,CN(CCc1ccccn1)Cc1nccn1Cc1ccccc1,8.438
10,Cc1c[nH]c(C2CN(Cc3ccccc3C(=O)O)CCO2)n1 (stereo not drawn),102.8
11,CC(=O)N1[C@H](Cn2cncn2)C[C@@H]2CN(c3ncccn3)CC[C@@H]21,-1.924
12,CCn1ncnc1CN1CCc2[nH]cnc2C1Cc1ccccc1 (stereo not drawn),-1.907
13,Cn1cc(S(=O)(=O)N2CCCC2Cn2ccnc2)cn1 (stereo not drawn),-1.128
14,CCN(C)CC1CCN(C(=O)Nc2ccc(-c3cc[nH]n3)cc2)C1 (stereo not drawn),2.001
15,CC(O)CN1CCN(C(=O)c2ccc3c(c2)COC3)CC1 (stereo not drawn),-5.873
16,COc1cccc(CN2CCN(c3noc(C(C)C)n3)CC2)c1F,-2.027
17,Cc1cnccc1-n1nc(C(C)C)nc1CCN(C)S(C)(=O)=O,-12.77
18,COCCN1Cc2ccccc2C2(CCN(C(=O)c3ccno3)CC2)C1,106.5
19,COc1cccc(CNc2cnn(CC(F)F)c2)c1,110.9
20,CN(Cc1ccsc1)C(=O)c1cccc(NS(C)(=O)=O)c1,8.391
21,CCn1cc(NC(=O)C2CCN(Cc3ccccc3C#N)CC2)cn1,4.672
22,Cc1ccccc1C1CCCN1Cc1ccc(S(=O)(=O)N(C)C)o1 (stereo not drawn),160.2
23,CC(C)(C)c1oc(C(N)=O)cc1CN1CCCCC(N)C1 (stereo not drawn),-6.99

row,SMILES,Percent Effect [%]
1,CCC1(CO)CCCN(c2ncccc2C#N)C1 (stereo not drawn),13.06
2,COc1ccccc1N(C)Cc1nc2c(cnn2C)c(=O)[nH]1,-7.278
3,CC(C)c1ccnc(N[C@H]2COC[C@@H]2N2CCCC2)n1,5.714
4,CC(=O)Cn1cc(C#N)c(=O)c2cc(Br)ccc21,-39.25
5,Cc1ncc(S(=O)(=O)Nc2ccnn2C2CCCCC2)[nH]1,-19.02
6,COC(C(=O)NC1CCN(S(C)(=O)=O)CC1)c1ccccc1 (stereo not drawn),12.34
7,Fc1ccc(-c2nnc(CN3CCOC(Cn4cncn4)C3)o2)cc1 (stereo not drawn),-1.88
8,CCOc1ccc(CN(C)C(=O)COc2ccc(C)nc2)cc1,-6.842
9,COC(C)c1noc(CN2CCCNCC2)n1 (stereo not drawn),-0.5202
10,CCc1nnc(CSc2ccccn2)o1,-8.933
11,Cc1cc(-n2cccn2)ccc1CN1CCC(O)(CN2CCCCC2)C1 (stereo not drawn),-16.49
12,O=C(c1cccc(Cl)c1)C1CCCN(c2nnc(C3CCC3)o2)C1 (stereo not drawn),-5.901
13,CS(=O)(=O)c1nccn1Cc1ccc(OC(F)F)cc1,-0.8084
14,CNC(=O)C(C)(C)CNC(=O)Nc1ccncc1C,-8.722
15,CCC[C@@H](NC(N)=O)C(=O)N1Cc2ccccc2-c2ccccc2C1,-11.77
16,CS(=O)(=O)NCCCNC(=O)c1cccnc1O,-1.609
17,COc1cc(Cl)ccc1C(=O)NCc1n[nH]c(C)n1,-9.051
18,CC[C@@]1(O)CCN(C(=O)c2ccsc2)C[C@H]1O,-12.48
19,CC(c1ccccc1F)N(CC(N)=O)C1CC1 (stereo not drawn),1.619
20,CC(C)(C)c1cc(C(=O)N2CCOC(c3cnccn3)C2)[nH]n1 (stereo not drawn),139
21,CCNC(=O)N1CCC(c2ccccc2)C1 (stereo not drawn),124.1
22,Cc1cccc(NC(=O)N2CCCn3cnc(CN4CCCC4)c3C2)c1.O=C(O)C(F)(F)F,-10.04

# Source: ChEMBL document CHEMBL3988442, “University of Dundee, Small-Polar-MMV Screening Library” (2021)
